# Results: PubChem BioAssay (NCATS)
# Results filed as inconclusive are left out. Calls of active or inactive are those of the source. Unless noted, calls follow the shape of the dose curve; as a rule, active = well fitted curve in the direction sought with a large enough effect; inconclusive = small, poorly fitted or top-dose-only effect, or another doubt; inactive = no such curve, though single readings can be large; an effect the other way counts as inactive or inconclusive.
# Experiments:
# [1] = Confirmation and Secondary Assay for Modulators of Hemoglobin Beta Chain Splicing at IVS2 654 locus (AID 910);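 also: HeLa cells stably carrying EGFP split by mutant beta-globin IVS2-654 intron; % of control where 0% means no effect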
# How it was run: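 Readout: per-well total peak green fluorescence (488 nm ex, 500–520 nm em) from objects 5–250 µm, reflecting correct splicing of an EGFP-654 reporter. Compounds were applied for 2 days at 37 °C to overnight-plated HeLa EGFP-654 cells; controls were DMSO and 500 nM IVS2-654 PNA.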
# [2] = Confirmation and Secondary Assay for Modulators of Hemoglobin Beta Chain Splicing at IVS2 705 locus (AID 930);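 also: HeLa cells stably expressing the EGFP-705 splicing reporter; GFP fluorescence per well restored by corrected splicing of the IVS2-705 intron in EGFP; % of control where 0% means no effect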
# How it was run: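 HeLa cells stably carrying EGFP interrupted by mutant beta-globin intron 2 (IVS2-705) treated 2 days at 37C with compound; 500 nM antisense PNA as control. Correct splicing read as total peak GFP intensity per well by laser-scanning cytometry.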
# [3] = qHTS Assay for Lipid Storage Modulators (AID 1519; calls by dose curve; also: potency is read from the fitted curve at half-maximal effect; as to activity change, negative = inhibition: % is scaled to controls: 0 for no effect and ±100 for the full control effect); conditions: Drosophila S3 cells, BODIPY lipid droplet/cell ratio, laser cytometry, cells loaded with oleic acid; for activity change, negative = inhibition: at 57.5 µM (top of the series)
# How it was run: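 Cells seeded at 5,000 per well were treated with compounds over a concentration series and loaded with oleic acid (400 uM, as added). Lipid droplet fluorescence (488 nm excitation, 500-530 nm channel) was read by laser-scanning cytometry and normalized to 20 uM Triacsin C.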
# [4] = target: Ubiquitin carboxyl-terminal hydrolase 1 (Homo sapiens) (UniProt O94782); experiment: Inhibitors of USP1/UAF1: Pilot qHTS (AID 504865);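 also: rhodamine fluorescence freed from ubiquitin-rhodamine substrate followed over time; top concentration of the series differs between compounds; % is scaled to controls: 0 for no effect and ±100 for the full control effect; nearly all actives have a fitted effect of over 35% in size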
# How it was run: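 Kinetic fluorescence assay: 1nM USP1/UAF1, 15 min compound preincubation, then 150nM Ub-Rho; 480/540 nm.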
# [5] = target: DNA dC->dU-editing enzyme APOBEC-3G (Homo sapiens) (UniProt Q9HC16); experiment: qHTS for inhibitors of Vif-A3G interactions: Validation (AID 588379); also: 0% is about no effect
# How it was run: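 Yellow fluorescence (Ex 488, Em 500-530) of Vif-coexpressing HeLa A3G-eYFP cells, scanned by Acumen cytometer, reports blocked A3G degradation. Cells plated at 700/well overnight at 37 deg C before compound addition, then a further overnight compound incubation at 37 deg C.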
# [6] = target: Cytochrome P450 3A4 (Homo sapiens) (UniProt P08684); experiment: qHTS Assay for Inhibitors and Substrates of Cytochrome P450 3A4 (AID 884); also: nearly all actives have a fitted effect of over 50% in size; also: potency is read from the fitted curve at half-maximal effect; as to activity change, negative = inhibition: % is scaled to controls: 0 for no effect and ±100 for the full control effect
# How it was run: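 Luminescent readout of luciferin produced by CYP3A4 (20 nM) dealkylation of Luciferin-PPXE, 25 uM (its KM). NADPH-driven reaction ran 60 min at RT after 10 min compound preincubation; data scaled to 57 uM ketoconazole as 100% inhibition.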
# [7] = target: Cytochrome P450 3A4 (Homo sapiens) (UniProt P08684); experiment: qHTS Assay for Activators of Cytochrome P450 3A4 (AID 885); also: nearly all actives have a fitted effect of over 65% in size; also: potency is read from the fitted curve at half-maximal effect
# How it was run: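 CYP3A4 activity: Luciferin-PPXE O-dealkylation, 25uM substrate, 200mM KPO4, RT throughout. Read-out is luciferase luminescence; higher values reflect activation.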
# [8] = target: Luciferin 4-monooxygenase (Photinus pyralis) (UniProt P08659); experiment: Biochemical firefly luciferase enzyme assay for NPC (AID 624030);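 also: purified P. pyralis luciferase at 10 nM with luciferin and ATP substrate; 0% = DMSO and -100% = full luciferase inhibition by PTC124 control; nearly all actives have a fitted effect of over 70% in size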
# How it was run: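 Direct inhibition of firefly luciferase enzyme (10 nM final, 50 mM Tris Acetate) assessed by luminescence within 5 minutes. Percent activity scaled between DMSO and PTC124 positive control, with concentration-effect curves classified by fit quality and response.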
# [9] = measured here: cell count channel max response
# [10] = measured here: lipid channel max response
# Chain of Cytochrome P450 3A4 (Homo sapiens) (P08684 whole entry, looked up): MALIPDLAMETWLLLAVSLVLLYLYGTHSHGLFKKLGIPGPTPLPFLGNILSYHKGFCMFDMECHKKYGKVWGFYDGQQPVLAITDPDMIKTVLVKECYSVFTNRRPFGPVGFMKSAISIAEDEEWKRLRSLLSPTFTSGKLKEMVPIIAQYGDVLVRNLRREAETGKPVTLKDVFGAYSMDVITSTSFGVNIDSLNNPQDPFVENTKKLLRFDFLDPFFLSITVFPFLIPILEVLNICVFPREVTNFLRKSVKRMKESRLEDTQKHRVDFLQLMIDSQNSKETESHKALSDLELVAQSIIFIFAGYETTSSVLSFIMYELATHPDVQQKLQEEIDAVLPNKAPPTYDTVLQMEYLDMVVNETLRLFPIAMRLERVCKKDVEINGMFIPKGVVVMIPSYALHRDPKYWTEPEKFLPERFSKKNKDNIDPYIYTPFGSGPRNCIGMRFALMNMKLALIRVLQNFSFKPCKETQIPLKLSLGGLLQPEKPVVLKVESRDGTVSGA
# Chain of DNA dC->dU-editing enzyme APOBEC-3G (Homo sapiens) (Q9HC16 whole entry, looked up): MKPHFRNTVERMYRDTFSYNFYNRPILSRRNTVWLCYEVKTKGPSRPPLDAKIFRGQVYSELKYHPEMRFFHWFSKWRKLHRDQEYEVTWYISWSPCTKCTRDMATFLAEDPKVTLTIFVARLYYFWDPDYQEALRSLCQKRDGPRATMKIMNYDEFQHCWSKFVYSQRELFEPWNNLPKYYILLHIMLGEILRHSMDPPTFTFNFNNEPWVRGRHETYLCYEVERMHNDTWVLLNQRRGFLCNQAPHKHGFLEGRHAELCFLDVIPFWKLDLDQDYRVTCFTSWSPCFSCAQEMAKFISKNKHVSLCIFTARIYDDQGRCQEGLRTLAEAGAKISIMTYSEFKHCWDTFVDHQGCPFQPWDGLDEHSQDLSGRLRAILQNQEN
# Chain of Ubiquitin carboxyl-terminal hydrolase 1 (Homo sapiens) (O94782 whole entry, looked up): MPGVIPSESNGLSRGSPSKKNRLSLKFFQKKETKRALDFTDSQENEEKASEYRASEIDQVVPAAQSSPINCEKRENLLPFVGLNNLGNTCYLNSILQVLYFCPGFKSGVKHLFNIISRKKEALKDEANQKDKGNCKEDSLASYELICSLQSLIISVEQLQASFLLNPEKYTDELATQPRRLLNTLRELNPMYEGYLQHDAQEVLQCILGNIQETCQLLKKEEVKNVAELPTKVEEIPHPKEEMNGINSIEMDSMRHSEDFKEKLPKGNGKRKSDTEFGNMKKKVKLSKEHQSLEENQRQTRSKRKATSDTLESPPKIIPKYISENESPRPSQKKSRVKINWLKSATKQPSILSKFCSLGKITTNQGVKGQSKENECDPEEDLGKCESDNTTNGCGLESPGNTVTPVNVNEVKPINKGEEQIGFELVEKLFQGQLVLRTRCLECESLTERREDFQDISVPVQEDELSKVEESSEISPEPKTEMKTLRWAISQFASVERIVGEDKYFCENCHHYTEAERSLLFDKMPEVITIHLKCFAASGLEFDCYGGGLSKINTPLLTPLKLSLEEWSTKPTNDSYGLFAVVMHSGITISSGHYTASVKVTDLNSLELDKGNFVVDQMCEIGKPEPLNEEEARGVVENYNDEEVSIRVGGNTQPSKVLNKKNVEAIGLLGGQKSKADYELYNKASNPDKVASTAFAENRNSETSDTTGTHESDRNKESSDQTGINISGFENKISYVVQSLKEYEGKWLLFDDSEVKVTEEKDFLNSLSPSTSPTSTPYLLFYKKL
# Chain of Luciferin 4-monooxygenase (Photinus pyralis) (P08659 whole entry, looked up): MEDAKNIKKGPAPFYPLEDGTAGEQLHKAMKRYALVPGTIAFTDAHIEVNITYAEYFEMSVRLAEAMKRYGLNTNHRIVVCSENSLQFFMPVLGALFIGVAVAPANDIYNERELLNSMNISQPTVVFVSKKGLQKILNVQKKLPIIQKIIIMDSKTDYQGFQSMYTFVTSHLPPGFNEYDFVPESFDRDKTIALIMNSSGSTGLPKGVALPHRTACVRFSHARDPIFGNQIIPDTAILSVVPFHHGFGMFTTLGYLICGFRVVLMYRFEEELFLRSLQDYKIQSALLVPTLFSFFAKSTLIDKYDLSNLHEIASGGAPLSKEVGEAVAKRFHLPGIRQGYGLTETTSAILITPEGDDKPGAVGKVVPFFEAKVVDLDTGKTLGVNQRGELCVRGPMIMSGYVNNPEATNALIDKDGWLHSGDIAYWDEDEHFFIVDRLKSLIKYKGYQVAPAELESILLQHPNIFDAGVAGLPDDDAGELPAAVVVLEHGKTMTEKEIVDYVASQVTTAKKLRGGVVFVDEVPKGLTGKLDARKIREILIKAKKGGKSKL
Compound,Potency [1],Potency [2],"activity change, negative = inhibition [3]","max response [3, 9]","max response [3, 10]",Potency [4],outcome [5],Potency [6],Potency [7],Potency [3],Potency [8]
Cc1onc(-c2ccccc2Cl)c1C(=O)NC1C(=O)N2C1SC(C)(C)C2C(=O)O (stereo not drawn),inactive,inactive,9.93% (inactive),11.3%,24.6%,inactive,,,,,
O=c1c2ccccc2oc2ccccc12,inactive,inactive,15% (inactive),9.44%,28%,inactive,,,,,
O=S(=O)(O)c1cc(N=C=S)ccc1/C=C/c1ccc(N=C=S)cc1S(=O)(=O)O,,inactive,9.64% (inactive),-3.47%,10.3%,inactive,,,,,
CC1CC[C@@]2(C(=O)O)CCC3(C)C(=CCC4[C@]5(C)CC(O)C(O)[C@](C)(CO)C5C(O)C[C@@]43C)C2C1C (stereo partly drawn),inactive,inactive,7.29% (inactive),14.9%,28.6%,inactive,,,,,
NCC1O[C@@H](OC2C(N)CC(N)C(O)C2O[C@@H]2OC(CO)C(O)C2O)C(N)C(O)C1O (stereo partly drawn),inactive,inactive,6.74% (inactive),5.17%,12.7%,inactive,,,,,
CC1(C)C2(Cl)C(Cl)C(Cl)C(Cl)(C(Cl)Cl)C1(Cl)C2Cl (stereo not drawn),inactive,inactive,3.3% (inactive),3.76%,3.86%,inactive,,,,,
C[C@@H]1C(=O)O[C@H]2[C@@H](O)[C@@]34[C@H]5CC(C(C)(C)C)[C@]36[C@@H](OC(=O)[C@@H]6O)O[C@@]4(C(=O)O5)[C@@]12O (stereo partly drawn),,,7.16% (inactive),-2.81%,2.02%,,inactive,,,,
CCOC(=O)OC(C)OC(=O)C1N2C(=O)C(NC(=O)C(N)c3ccccc3)C2SC1(C)C (stereo not drawn),inactive,inactive,6.11% (inactive),21.6%,29.1%,inactive,,,,,
CC(C)CC(NC(=O)OCC1c2ccccc2-c2ccccc21)C(=O)O (stereo not drawn),inactive,inactive,2.46% (inactive),10.8%,14.5%,inactive,,,,,
C#C[C@]1(O)CCC2C3CCC4=Cc5oncc5C[C@@]4(C)C3CC[C@@]21C (stereo partly drawn),inactive,inactive,9.19% (inactive),9.5%,21.9%,inactive,,,,,
O=c1cc(-c2ccc(O)cc2)oc2cc(O)ccc12,inactive,inactive,10.6% (inactive),-4.61%,5.18%,inactive,,,,,
CC(=O)OC1C(=O)[C@@]2(C)C(O)CC3OC[C@]3(OC(C)=O)C2C(OC(=O)c2ccccc2)[C@]2(O)CC(OC(=O)C(O)C(NC(=O)c3ccccc3)c3ccccc3)C(C)=C1C2(C)C (stereo partly drawn),inactive,inactive,-3.78% (inactive),1.34%,-0.503%,inactive,,,,,
Fc1ccc([C@H]2CCNCC2COc2ccc3c(c2)OCO3)cc1 (stereo partly drawn),inactive,inactive,12.8% (inactive),-0.955%,14.7%,inactive,,,,,
CC(N)C(O)c1cccc(O)c1 (stereo not drawn),inactive,inactive,8.66% (inactive),6.62%,19.6%,inactive,,,,,
C=C1CCC2C(C)(CO)C(O)CCC2(C)C1C/C=C1\C(=O)OCC1O (stereo not drawn),,,-0.167% (inactive),24.9%,25.5%,,inactive,,,,
CC(C)(C)NC[C@@H](O)COc1nsnc1N1CCOCC1,inactive,inactive,13.4% (inactive),16.2%,36.5%,inactive,,,,,
COc1cc(C(=O)OC2CC[C@]3(C)C4CCC5[C@]6(O)CC(O)[C@]7(O)C(CN8CC(C)CCC8[C@]7(C)O)[C@]6(O)C[C@@]53O[C@]24O)cc(OC)c1OC (stereo partly drawn),,inactive,4.04% (inactive),17.4%,24.2%,inactive,,,,,
C[C@]12CCC3c4ccc(OS(=O)(=O)O)cc4CCC3C1CCC2=O (stereo partly drawn),inactive,inactive,9.98% (inactive),6.42%,22.2%,inactive,,,,,
C=CC(C1=CC(=O)C=CC1=O)c1ccccc1 (stereo not drawn),inactive,inactive,7.07% (inactive),8.2%,16.8%,inactive,,,,,
CCOC(=O)C(CCc1ccccc1)NC(C)C(=O)N1C(C(=O)O)CC2CCCC21 (stereo not drawn),inactive,inactive,8.81% (inactive),13.5%,25.8%,inactive,,,,,

Compound,Potency [1],Potency [2],"activity change, negative = inhibition [3]","max response [3, 9]","max response [3, 10]",Potency [4],outcome [5],Potency [6],Potency [7],Potency [3],Potency [8]
CC(=O)OC1C[C@]2(C)[C@@H](CC(O)C3[C@]4(C)CCC(O)C(C)[C@@H]4CC[C@]32C)/C1=C(/CCC=C(C)C)C(=O)O (stereo partly drawn),inactive,inactive,5.26% (inactive),12.3%,24.1%,inactive,,,,,
NCC1O[C@@H](OC2C(N)C[C@H](N)[C@@H](O[C@H]3OC(CO)C(O)C(N)C3O)C2O)C(O)C(O)C1O (stereo partly drawn),inactive,inactive,12.1% (inactive),13.1%,29.6%,inactive,,,,,
O=C(O)CCC(=O)OC[C@@H](NC(=O)C(Cl)Cl)C(O)c1ccc([N+](=O)[O-])cc1 (stereo partly drawn),inactive,inactive,7.24% (inactive),16.6%,25.2%,inactive,,,,,
CC1(C)SC2C(NC(=O)COc3ccccc3)C(=O)N2C1C(=O)O (stereo not drawn),inactive,inactive,3.45% (inactive),17.3%,22.6%,inactive,,,,,
CC(C)C(C)/C=C/C(C)C1CCC2C3=CCC4CC(=O)CC[C@@]4(C)C3CC[C@]21C (stereo partly drawn),inactive,inactive,5.02% (inactive),-0.92%,5.16%,inactive,,,,,
COC(=O)C(N)CS (stereo not drawn),inactive,inactive,6.93% (inactive),11.1%,22.7%,inactive,,,,,
CC(CCC(=O)O)C1CCC2C3CC[C@H]4CC(O)CC[C@@]4(C)C3CC(O)[C@]12C (stereo partly drawn),inactive,inactive,8.52% (inactive),-1.9%,10.5%,inactive,,,,,
C=C1CC[C@@H]2O[C@@]2(C)CC[C@H]2[C@H]1CC2(C)C,,,1.31% (inactive),22.2%,21.2%,,inactive,,,,
COC(=O)C1C(O)CC[C@@H]2CN3CCc4c([nH]c5ccccc45)C3C[C@@H]12 (stereo partly drawn),inactive,inactive,4.48% (inactive),19.7%,26.3%,inactive,,,,,
CC(=O)OC1CC2C(C)(C)C(O)CC[C@@]2(C)C2CC[C@@]3(C)C(c4ccoc4)OC(=O)C4OC43[C@]12C (stereo partly drawn),inactive,inactive,-20.5% (inactive),-7.63%,-27.3%,,,2.51 µM (active),inactive,,
COc1c(-c2coc3cc4c(cc3c2=O)CC(O)C(C)(C)O4)ccc2c1C=CC(C)(C)O2 (stereo not drawn),inactive,inactive,,-20.3%,-70.3%,,,inactive,2.51 µM (active),0.0708 µM (active),
COc1ccc2c(c1)OCC(Cc1ccc(O)c(OC)c1)C2=O (stereo not drawn),inactive,inactive,13.3% (inactive),8.4%,29.2%,,,2 µM (active),inactive,,
CO/N=C(\C(=O)NC1C(=O)N2C(C(=O)OCOC(=O)C(C)(C)C)=C(/C=C\c3scnc3C)CSC12)c1csc(N)n1 (stereo not drawn),inactive,inactive,12.3% (inactive),-4.33%,11.5%,,,,,,inactive
COc1ccc(-c2oc3ccccc3c(=O)c2O)cc1OC,inactive,inactive,7.98% (inactive),6.61%,24.2%,,,20 µM (active),inactive,,
COC(=O)C(O)C1C(C)(C)C(OC(C)=O)C2CC3=C4CC(=O)OC(c5ccoc5)[C@]4(C)CCC3[C@@]1(C)C2=O (stereo partly drawn),inactive,inactive,0.311% (inactive),4.91%,8.34%,,,10 µM (active),inactive,,
CC(=O)OC1CC(OC(C)=O)[C@]2(C)C(CC(O)[C@]3(C)C2CC[C@@]2(C)C(c4ccoc4)OC(=O)C4O[C@]432)C1(C)C (stereo partly drawn),inactive,inactive,-15.6% (inactive),-1.7%,-11.8%,,,2.51 µM (active),inactive,,
CC1(C)CCC[C@]2(C)C3CC(=O)O[C@@]3(C)CC[C@H]12 (stereo partly drawn),,,5.49% (inactive),5.53%,11.1%,,inactive,,inactive,,
C=C1C2=CC(=O)OC(c3ccoc3)[C@]2(C)CCC1[C@]1(C)C=CC(=O)C(C)(C)C1CC(=O)OC (stereo partly drawn),inactive,inactive,-2.8% (inactive),12.4%,11.5%,,,3.98 µM (active),inactive,,
COc1ccccc1-c1coc2cc(O)ccc2c1=O,inactive,inactive,5.08% (inactive),-6.55%,10.3%,,,25.1 µM (active),inactive,,
